For assay [1], the target named is G protein-coupled receptor kinase 5 (Homo sapiens) (UniProt P34947). Conditions: at 1 µM.
In assay [2] the target is G protein-coupled receptor kinase 6 (Homo sapiens) (UniProt P43250). The note with it: at 1 µM.
G protein-coupled receptor kinase 6 (Homo sapiens), sequence (P43250 whole entry, looked up): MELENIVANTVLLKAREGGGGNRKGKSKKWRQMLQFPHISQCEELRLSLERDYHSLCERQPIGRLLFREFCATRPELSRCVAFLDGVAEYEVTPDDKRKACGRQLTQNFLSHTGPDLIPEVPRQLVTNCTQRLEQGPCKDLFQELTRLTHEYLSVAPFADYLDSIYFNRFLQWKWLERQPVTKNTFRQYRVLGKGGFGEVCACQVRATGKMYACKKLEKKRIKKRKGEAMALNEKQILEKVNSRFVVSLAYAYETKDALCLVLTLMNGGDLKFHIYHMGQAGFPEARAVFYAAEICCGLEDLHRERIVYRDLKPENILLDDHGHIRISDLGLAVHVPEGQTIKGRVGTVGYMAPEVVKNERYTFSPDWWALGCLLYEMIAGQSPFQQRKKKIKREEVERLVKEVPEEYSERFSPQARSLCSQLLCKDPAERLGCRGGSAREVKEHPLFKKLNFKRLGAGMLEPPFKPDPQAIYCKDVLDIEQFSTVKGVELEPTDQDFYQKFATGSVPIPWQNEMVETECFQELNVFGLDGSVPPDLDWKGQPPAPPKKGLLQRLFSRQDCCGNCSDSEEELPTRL

G protein-coupled receptor kinase 5 (Homo sapiens), sequence (P34947 whole entry, looked up): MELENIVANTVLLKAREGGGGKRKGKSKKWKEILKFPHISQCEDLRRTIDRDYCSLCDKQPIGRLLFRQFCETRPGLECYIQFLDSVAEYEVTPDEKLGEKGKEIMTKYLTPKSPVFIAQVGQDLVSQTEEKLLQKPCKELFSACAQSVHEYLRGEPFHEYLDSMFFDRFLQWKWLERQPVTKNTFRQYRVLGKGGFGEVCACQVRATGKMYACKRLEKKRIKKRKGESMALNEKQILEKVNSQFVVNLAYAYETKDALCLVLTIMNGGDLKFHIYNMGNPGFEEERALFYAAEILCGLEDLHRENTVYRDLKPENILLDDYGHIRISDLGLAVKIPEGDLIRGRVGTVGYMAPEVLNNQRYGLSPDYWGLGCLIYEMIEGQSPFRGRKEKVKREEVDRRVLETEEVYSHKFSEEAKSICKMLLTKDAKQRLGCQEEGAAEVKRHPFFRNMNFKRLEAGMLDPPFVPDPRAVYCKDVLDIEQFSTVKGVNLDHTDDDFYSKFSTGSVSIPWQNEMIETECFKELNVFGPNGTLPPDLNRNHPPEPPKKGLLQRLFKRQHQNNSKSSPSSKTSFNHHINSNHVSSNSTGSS

For the molecule `Cn1nc2c3c(cccc31)C(=O)c1ccccc1-2`, the residual activity (usually the signal under treatment as a percentage of the control signal) in assay [1] was determined as 102%; in assay [2] it was 93%.

`COc1ccc(Cl)cc1NC(=O)Nc1cc(C)nc2ccccc12`: the residual activity in assay [2] was found to be 98%.

Turning to `NC(=O)Nc1sc(-c2ccc(F)cc2)cc1C(N)=O`, the residual activity in assay [1] was 93%; in assay [2], 85%.

`NC(=O)c1ccc(-c2nc(-c3ccc4c(c3)OCCO4)c(-c3ccccn3)[nH]2)cc1`: in assay [2], the residual activity is 95%.

On to `CCN(CC)CCNC(=O)c1c(C)[nH]c(/C=C2\C(=O)Nc3ccc(Cl)cc32)c1C`, for which the residual activity in assay [1] and in assay [2] was 68% in each case.

As to `CCN(CC)CCCCN1c2ccccc2Oc2ccc(Cl)cc21`, the figures for the residual activity in assay [1] and in assay [2] were 107% and 102%, respectively.

For the molecule `NC(=O)c1cccc(-c2cc(Nc3ccc(OC(F)(F)F)cc3)ncn2)c1`, the residual activity in assay [2] was found to be 94%.

As for `c1ccc2c(-c3ccncc3)c[nH]c2c1`, the residual activity came to 98% in assay [1] and 87% in assay [2].

For the origin of these results see ChEMBL document CHEMBL2218924, “A broad activity screen in support of a chemogenomic map for kinase signalling research and drug discovery” (Biochem J, 2013).
